Only some compounds are listed: those with a hit (about 7.9% of all), similar ones and a draw of the others.
HCMV antiviral – inhibitors of human cytomegalovirus; HFF cells, HCMV-luciferase reporter, 72 h; active compounds read low; activity change, negative = inhibition, % at 57.5 µM; 410,000 tested, 4.5% active; in the data active = activity change below about -60%; inconclusive = no clear call, values can overlap the other calls; inactive = above about -39%
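Screen run at 2 compound doses on HFFs infected with reporter HCMV, MOI 1 PFU/cell. Luciferase activity from cell lysates at 72 h post infection gave inhibition relative to buffer-only and Salinomycin wells.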
FMDV antiviral – antivirals against foot and mouth disease virus. FMDV antiviral cell-based qHTS. Potency, µM (doses to about 57.9 µM), for the others: at the highest dose activity change, negative = inhibition, usual class: inhibitors. 410,000 tested, 1.2% active; calls by dose curve; tested in HEK293T cells; also: read-out not given here; potency is read from the fitted curve at half-maximal effect; nearly all actives have a fitted effect of over 45% in size
Lassa entry inh – inhibitors of Lassa virus binding or cell entry | 300,000 tested, 1.2% active | Lassa virus pseudotype entry inhibition, cell reporter | Potency, µM (titrated, usually from 37.9 µM), inactives show top-dose activity change, negative = inhibition, hits mostly inhibitors; calls by dose curve; tested in HEK293 cells; also: potency is read from the fitted curve at half-maximal effect; nearly all actives have a fitted effect of over 50% in size
HCV inh – inhibitors of hepatitis C virus infection | Huh7.5.1 HCVcc-Cre infection, luciferase reporter, 44 h | Potency, µM (series often up to 41.8 µM), for the others: at the top dose activity change, negative = inhibition, most hits filed as inhibitors | 340,000 tested, 3.4% active | AID 651820; active = well fitted inhibition curve with a large enough effect; inconclusive = small, poorly fitted or top-dose-only effect, or another doubt; inactive = no such curve, though single readings can be large or run the other way; also: potency is read from the fitted curve at half-maximal effect
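Seed cells (1,000/well) for 4 h; treat with compound and infect with HCVcc-Cre, moi about 0.5. Incubate 44 h, then detect luciferase activity.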
Marburg entry inh – Marburg virus entry inhibition; 300,000 tested, 1.8% active; Marburg virus pseudotyped entry inhibition, cell reporter; Potency, µM (top dose mostly 37.8 µM), inactives show at the highest dose activity change, negative = inhibition, most hits filed as inhibitors; calls by dose curve; tested in HEK293 cells; also: potency is read from the fitted curve at half-maximal effect
* = called active by the depositor; ? = inconclusive; · = no result shown; ! = a repeat was not active; [ ] = remark or other dose. % is scaled to controls: 0 for no effect and ±100 for the full control effect.

SMILES | HCMV antiviral | FMDV antiviral | Lassa entry inh | HCV inh | Marburg entry inh
CC(C)(C)c1ccc(C(=O)NCc2cccnc2)cc1 | 67 | 20% | ? | -8% | 26%
O=C(Nc1ccccc1)Nc1ccc(-n2ccc(C(F)(F)F)n2)cc1 | 4 | 72% | · | ? | ·
CC(C)c1cccc(-c2csc(C(C)(O)c3ccncc3)n2)c1 (stereo not given) | -77* | ? | · | · | ·
COc1ccc(N2CCN(S(=O)(=O)/C=C/c3ccccc3)CC2)cc1 | -1 | 10% | -2% | -1% | 19%
CN1c2ccccc2C2(C)CCCC3=Cc4cc([N+](=O)[O-])cc([N+](=O)[O-])c4OC312 (stereo not given) | -60* | ? | -6% | 2% | ?
COc1ccccc1Nc1nc(-c2sc(NC(=O)c3ccco3)nc2C)cs1 | 1 | 6% | · | ? | ·
COc1ccc(/C=C/C(=O)Nc2ccccc2C)cc1S(=O)(=O)N1CCOCC1 | ? | ? | · | ? | -4%
CN(C)CCCOc1ccc2c(c1)Sc1ccccc1CC2=O | -17 | -18% | 10% | 10µM* | ?
CCCCCCCn1c(=N)n(CC(O)c2ccco2)c2ccccc21 (stereo not given) | -73* | -16% | ? | 8.9µM* | 2.8µM*
COc1ccccc1CNC(=O)C1CCN(Cc2nc(-c3ccc(Cl)cc3)oc2C)CC1 | 0 | · | · | · | ·
CN(C)c1ccc(C(C(=O)NCc2ccccc2)N(Cc2ccco2)C(=O)c2snc(C(N)=O)c2N)cc1 (stereo not given) | -76* | -10% | ? | 13µM* | ?
COCC(C)N=C1NN=C(c2ccc(NC(C)=O)cc2)CS1 (stereo not given) | ? | 15% | 16%[46.1 µM] | 6% | 3%[46.1 µM]
Cc1ccc(C(=O)NCC(=O)OCC(=O)c2ccccc2)s1 | -12 | 4% | · | -2% | ·
O=C(CCS(=O)(=O)c1ccc(Br)cc1)N1CCN(c2ccc(F)cc2)CC1 | -65* | -21% | · | 1% | ·
Cc1nn(-c2ccc(Cl)cc2)c2nc(-c3cccnc3)cc(C(F)(F)F)c12 | 36 | -10% | -5%[46.1 µM] | · | -2%[46.1 µM]
COc1cccc(Nc2sc(C(=O)c3ccc(Cl)cc3)c(N)c2C(=O)NCc2ccc(C)cc2)c1 | -80* | ? | ? | · | ·
CCN(CC)S(=O)(=O)c1cccc(-c2nnc(SCCCC(=O)c3ccccc3)o2)c1 | -24 | ? | ? | 16µM* | ?
O=C(O)c1ncn(Cc2ccc(Br)cc2)c1C(=O)O | ? | 35µM* | -2% | 15% | ?
Cc1cccc2cc(CN(Cc3ccccc3)C(=S)NCCCN(C)C)c(=O)[nH]c12 | ? | -13% | -27%[46.1 µM] | ? | 4µM*
COC(=O)c1c(NC(=O)Cc2coc3cc(C)ccc23)sc2c1CCC2 | 2 | ? | 22%[46.1 µM] | · | ?
COc1cccc(Nc2ncc(C#N)c(N)n2)c1 | 41 | 27% | -10%[46.1 µM] | -2% | ?
COc1cc2nccc(Oc3ccc(NC(=O)Nc4ccc(F)cc4F)c(F)c3)c2cc1OC | · | -7% | · | · | ·
COc1ccc(OC)c(C2=NO[C@@](CC(=O)O)(C(=O)Nc3ccc4c(c3)OCCO4)C2)c1 | -100* | -11% | 16%[46.1 µM] | -6% | 0%[46.1 µM]
O=[N+]([O-])c1c(NCCCO)cc(N2CCCCCC2)c2nonc12 | -23 | -17% | -6% | -4% | ?
CCc1ccc(NC(=O)C(=O)NCCc2sc3nc(-c4ccc(OC)cc4)nn3c2C)cc1 | -64* | -9% | -17%[46.1 µM] | · | ·
SMILES | HCMV antiviral | FMDV antiviral | Lassa entry inh | HCV inh | Marburg entry inh
Cc1cccn2cc(-c3cccc(NS(=O)(=O)c4ccc(Cl)c(Cl)c4)c3)nc12 | -91* | 35% | -6%[46.1 µM] | · | 16%[46.1 µM]
Cc1cc2nc(-c3cccc(NC(=O)COc4ccc(C(C)C)cc4)c3)oc2cc1C | 89 | 45% | 46%[46.1 µM] | · | ?
COc1cccc(OCc2nc3ccccc3n2C)c1 | 66 | 7% | 32%[46.1 µM] | · | ?
Oc1c(Cl)c(Cl)c2ncccc2c1Cl | -9 | -22% | 5%[46.1 µM] | 3% | ?
O=C(O)[C@@H](O)c1ccco1 | · | · | · | · | -11%
Cc1ncsc1C(=O)N1N=C2/C(=C/c3ccccc3)CCCC2C1c1ccccc1 (stereo not given) | 56 | ? | ? | ? | 11µM*
CCCCn1c(O)c(C(CC)=Nc2ccc(OCC)cc2)c(=O)[nH]c1=O | -34 | ? | 0.33µM* | ? | -3%
Clc1ccc(CSc2cnnc3ccccc23)cc1Cl | -32 | 16% | 11%[46.1 µM] | 8% | ?
N#Cc1ccc(OCC(O)CN2CCN(CC(O)COc3ccc(C#N)cc3)CC2)cc1 (stereo not given) | 5 | ? | -23% | 19% | ?
COc1cc(Nc2cc3c(cn2)nc(-c2ccco2)n3C)cc(OC)c1OC | 11 | · | · | · | ·
CC(C)(C)c1ccc(O[C@@H]2[C@H](O)CO[C@H]2/C=C/C#Cc2ccccc2)cc1 | · | · | · | · | -9%[14.2 µM]
Cc1ccc(-n2c(SCC(=O)Nc3cc(C)on3)nc3c([nH]c4ccccc43)c2=O)cc1 | -70* | -8% | · | ? | 2%
O=C(Cc1cccc2ccccc12)NCCOc1ccccc1F | -63* | -2% | 3% | 0% | 1%
COc1cc(OC)c(NC(=O)c2oc3ccc4c(c3c2C)C(=O)CC(C)(C)O4)cc1Cl | -2 | 2% | 21%[46.1 µM] | · | ·
Cc1cc(C)cc(C(=O)N2CC(C)SC2=Nc2cccc(S(=O)(=O)N(C)C)c2)c1 (stereo not given) | ? | -25% | ? | ? | ?
COc1ccc(CN2C(=O)CS/C2=N/N=C/c2ccccc2)cc1 | 53 | 14% | · | 13µM* | ·
O=C(COc1ccccc1-c1ccccc1)N/N=C/c1ccc2ccccc2c1 | -100* | -12% | 1.8µM* | ? | ?
Cc1nn(Cc2ccccc2)c(C)c1NC(=O)CCCn1nc(C)c([N+](=O)[O-])c1C | 9 | -20% | ? | 30% | 1%
Cc1cc(C)c(S(=O)(=O)N2CCN(C(=O)CN3C(=O)NC4(CCCC4)C3=O)CC2)c(C)c1 | -68* | -24% | -3% | -21% | 23%
Cc1ccc(/C(N)=N/OC(=O)c2ccc(Cl)cc2Cl)cc1 | 22 | -54% | ? | ? | 7.1µM*
OCCCn1c(C2CCCN2c2nc(-c3ccc(Cl)cc3)cs2)nc2cc(C(F)(F)F)ccc21 (stereo not given) | -66* | -16% | · | ? | ·
Cc1cc(Cl)ccc1NC(=O)CN1C(=O)CSc2ccc(S(=O)(=O)N(C)C)cc21 | -5 | -22% | -13%[46.1 µM] | · | ·
COC(=O)c1cc(OC)c(OC)cc1NC(=O)Nc1ccc(OC)cc1 | -17 | -3% | 6% | 6% | ?
CN(CCO)C(=O)c1cn(C2CCN(Cc3ccc(C(F)(F)F)cc3)CC2)nn1 | · | -1% | · | · | ·
COc1ccc(-c2nc3c4ccccc4n(CC(=O)N4CCN(c5ccccc5F)CC4)c(=O)n3n2)cc1 | 9 | 5% | -2%[46.1 µM] | · | ·
CC1CCc2nc3ccccc3c(C(=O)OCC(=O)N(C)C3CCS(=O)(=O)C3)c2C1 (stereo not given) | -13 | -13% | 5% | ? | -11%[46.1 µM]
N/C(=N\OC(=O)c1cccc(Cn2cc(C(F)(F)F)ccc2=O)c1)c1ccc(Cl)cc1 | -64* | ? | -19% | -15% | -26%[46.1 µM]
CCN1C(=O)CC(c2ccccc2)N(C2CCCC2)c2nc(Nc3ccc(C(=O)NC4CCN(C)CC4)cc3OC)ncc21 (stereo not given) | · | -21% | · | 8.9µM* | ·
O=C(NCCc1c[nH]c2ccccc12)C(=O)NCC(c1cccnc1)N1CCN(c2ccccc2)CC1 (stereo not given) | ? | ? | ? | 10µM* | -55%

Source: PubChem BioAssay
